“And” between values parts separate entries of the source, which are not always exact repeats. Equal values may be shown once. Records with an inconclusive call do not appear. More than one record can exist for a structure, and the calls need not agree. The source made the active and inactive calls. The calls were made as follows, unless noted: active = hit-call score of the fitted dose curve at least 0.9, where 1 is the maximum; inactive = score below 0.9.
Assays:
[1] = CCTE_Shafer_MEA_acute_per_network_burst_spike_number_std: CCTE's Neural Acute Assay for Standard Deviation of Number of Spikes in a Network Burst, Shafer Lab (AID 2284020);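 also: fitted for decrease in spike-number SD versus DMSO so actives lower it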
Method in brief: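 Endpoint: percent change from 40 min baseline in standard deviation of spikes per network burst, after 40 min compound exposure (0.03-40 uM, 37 C). Cortical rat neurons on MEA at DIV 13 or 15; spikes detected at 8x rms noise, 300-5000 Hz band-pass.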

[2] = CCTE_Shafer_MEA_acute_per_network_burst_electrodes_number_mean: CCTE's Neural Acute Assay for Mean Number of Electrodes in a Network Burst, Shafer Lab (AID 2284021);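 also: curves fitted for decreases only so hits reduce electrodes per burst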
Method in brief: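 Percent change from baseline was computed as mean electrode count per network burst, comparing 40 min recordings before and during compound (0.03-40 uM) exposure. Cultures were rat cortical neurons at DIV 13 or 15, recorded on MEAs at 37 C with an adaptive 8x rms threshold.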

[3] = CCTE_Shafer_MEA_acute_network_burst_percentage: CCTE's Neural Acute Assay for Percentage of Network Bursts, Shafer Lab (AID 2284022);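 also: curves fitted for loss so actives lower network burst percentage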
Method in brief: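 Network burst percentage (spikes in network bursts divided by total spikes) recorded at 37 C over 40 min baseline and 40 min after compound, 0.03-40 uM, in rat cortical cultures at DIV 13 or 15. Analysed as percent change from baseline versus DMSO.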

[4] = CCTE_Shafer_MEA_acute_cross_correlation_area: CCTE's Neural Acute Assay for Area of Cross Correlation, Shafer Lab (AID 2284024);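 also: area under pooled inter-electrode spike cross-correlation near zero lag as percent change from own baseline; curves fitted for loss of cross-correlation area so actives lower synchrony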;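 as to outcome: rat primary cortical neuron networks on 48-well MEA at DIV 13 or 15 with 40 min exposure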
Method in brief: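 Percent change in well-wide cross-correlation area (window around zero lag) between 40 min baseline and 40 min post-compound recordings, 37 C; rat cortical cultures on MEA at DIV 13 or 15, dosed 0.03-40 uM, wells needing >/= 10 active electrodes.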

[5] = CCTE_Shafer_MEA_acute_cross_correlation_HWHM: CCTE's Neural Acute Assay for Cross Correlation at Half Width at Half Maximum, Shafer Lab (AID 2284026);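 also: percent change per well from pre-dose baseline in spike cross-correlogram half width; hits are a decrease in cross-correlogram half width relative to DMSO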;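 as to outcome: spontaneous network firing of rat primary cortical neurons on multiwell microelectrode arrays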
Method in brief: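 Per-well percent change in cross-correlogram half width at half maximum, derived from 40-min recordings before and after compound (0.03-40 uM) at 37 C. Cultures were rat cortical neurons, DIV 13 or 15, with adaptive spike detection at 8x rms.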

[6] = CCTE_Shafer_MEA_acute_synchrony_index: CCTE's Neural Acute Assay for Synchrony, Shafer Lab (AID 2284027);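 also: network synchrony index of spontaneous spiking in primary rat cortical neurons on MEAs; fitted for loss of signal so actives lower synchrony relative to DMSO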
Method in brief: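 Plates equilibrated 20 min at 37 C, baseline recorded 40 min, compound (0.03-40 uM) added, then 40 min more recorded. Cells: primary rat cortical neurons, DIV 13 or 15. Per-well synchrony index change analysed in negative direction against DMSO.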

[7] = molecular target: Estrogen receptor (Homo sapiens) (UniProt P03372); assay: CCTE_Deisenroth_AIME_96WELL_LUC_Inactive: CCTE's 96-well Estrogen Receptor Transactivation Assay without AIME metabolic competence (ERTA luciferase; metabolism negative), Deisenroth Lab (AID 2284025; active = hit-call score of the fitted dose curve at least 0.9, where 1 is the maximum)
Method in brief: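 Metabolism-negative arm: chemicals (0.002–200 uM, 10 points) incubated 2 h with alginate-water microspheres, then medium moved onto VM7Luc4E2 cells for 24 h luciferase read-out. Positive direction vs 17beta-estradiol; n≥4 experiments.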

[8] = CCTE_Deisenroth_AIME_96WELL_CTox_Active: Cytotoxicity Assessment (CTOX) in CCTE's 96-well Estrogen Receptor Transactivation Assay with AIME metabolic competence (metabolism positive), Deisenroth Lab (AID 2284028; active = hit-call score of the fitted dose curve at least 0.9, where 1 is the maximum)
Method: (§1) CCTE_Deisenroth_AIME_96WELL (AIME metabolism assay) is a cell-based, single-readout assay that uses VM7Luc4E2, a human mammary gland/breast cell line, with measurements taken at 24 hour after chemical dosing in a 96-well plate.CCTE_Deisenroth_AIME_96WELL_CTox_Active is one of four assay components measured or calculated from the CCTE_Deisenroth_AIME_96WELL assay. It is designed to make measurements of a protease substrate, a type of viability indicator, as detected with substrate cleavage to a fluorescent probe in living cells.CCTE_Deisenroth_AIME_96WELL_CTox_Active is a component of the CCTE_Deisenroth_AIME_96WELL assay that measures the effect of retroftting the VM7Luc ERTA assay with the Alginate Immobolization of Metabolic Enzymes (AIME) metabolism method. AIME is optimized to impart phase I hepatic metabolism using phenobarbital/beta-naphthoflavone induced hepatic S9 from male Sprague Dawley rats. Parent chemicals are incubated for 2 hours in the AIME assay prior to transfer to the VM7Luc ERTA assay plate. […] This endpoint evaluates cytotoxicity in metabolism positive mode. Using a type of flourescent probe in VM7Luc cells, loss-of-signal activity can be used to understand loss of viability. This assay endpoint, CCTE_Deisenroth_AIME_96WELL_CTox_Active, was analyzed with bidirectional fitting in the ERTA assay.
(§2) The AIME procedure consists of a preparative "pre-stamping" step using a barium chloride/poly-L-lysine (PLL) solution followed by "stamping" the lid in alginate-hepatic S9 (metabolism positive) or alginate-water (metabolism negative) to form microspheres. Once stamping is completed, the AIME lids are placed in duplicate microplates (metabolism positive or negative) containing chemical solutions and incubated for two hours to facilitate metabolic reactions. The conditioned medium, containing parent chemical or metabolites, is then transferred to the cell-based VM7Luc Estrogen Receptor Transactivation Assay (ERTA) for 24 hours. A typical experimental design tests a 10-point concentration series (0.002 - 200 uM) for 8 compounds (96-well format)1 or 32 compounds (384-well format)2 in single technical replicate. AIME assay controls include trans-stilbene (bioactivated control) and ethylparaben (bioinactivated control). ERTA assay plate controls include 17-beta estradiol (positive control) and DMSO (solvent control). Experiments typically comprise a minimum of four experimental replicates (n=4).

[9] = CCTE_Deisenroth_AIME_96WELL_CTox_Inactive: Cytotoxicity Assessment (CTOX) in CCTE's 96-well Estrogen Receptor Transactivation Assay without AIME metabolic competence (metabolism negative), Deisenroth Lab (AID 2284029; active = hit-call score of the fitted dose curve at least 0.9, where 1 is the maximum)
Method: as §1, with “plate.CCTE_Deisenroth_AIME_96WELL_CTox_Inactive” for “plate.CCTE_Deisenroth_AIME_96WELL_CTox_Active”, “cells.CCTE_Deisenroth_AIME_96WELL_CTox_Inactive” for “cells.CCTE_Deisenroth_AIME_96WELL_CTox_Active”, “negative” for “positive”, “CCTE_Deisenroth_AIME_96WELL_CTox_Inactive,” for “CCTE_Deisenroth_AIME_96WELL_CTox_Active,”
as §2

[10] = molecular target: Estrogen receptor (Homo sapiens) (UniProt P03372); assay: CCTE_Deisenroth_AIME_96WELL_LUC_Active: CCTE's 96-well Estrogen Receptor Transactivation Assay with AIME metabolic competence (ERTA luciferase; metabolism positive), Deisenroth Lab (AID 2284023; active = hit-call score of the fitted dose curve at least 0.9, where 1 is the maximum)
Method in brief: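 Metabolism-positive mode: induced rat hepatic S9 in alginate microspheres conditions test solutions (0.002 - 200 uM, 10 points) for 2 hours. VM7Luc4E2 ER luciferase reporter cells then exposed 24 h; positive-direction fit against 17beta-estradiol, n=4 typical.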

Estrogen receptor (Homo sapiens), sequence (P03372 whole entry, looked up): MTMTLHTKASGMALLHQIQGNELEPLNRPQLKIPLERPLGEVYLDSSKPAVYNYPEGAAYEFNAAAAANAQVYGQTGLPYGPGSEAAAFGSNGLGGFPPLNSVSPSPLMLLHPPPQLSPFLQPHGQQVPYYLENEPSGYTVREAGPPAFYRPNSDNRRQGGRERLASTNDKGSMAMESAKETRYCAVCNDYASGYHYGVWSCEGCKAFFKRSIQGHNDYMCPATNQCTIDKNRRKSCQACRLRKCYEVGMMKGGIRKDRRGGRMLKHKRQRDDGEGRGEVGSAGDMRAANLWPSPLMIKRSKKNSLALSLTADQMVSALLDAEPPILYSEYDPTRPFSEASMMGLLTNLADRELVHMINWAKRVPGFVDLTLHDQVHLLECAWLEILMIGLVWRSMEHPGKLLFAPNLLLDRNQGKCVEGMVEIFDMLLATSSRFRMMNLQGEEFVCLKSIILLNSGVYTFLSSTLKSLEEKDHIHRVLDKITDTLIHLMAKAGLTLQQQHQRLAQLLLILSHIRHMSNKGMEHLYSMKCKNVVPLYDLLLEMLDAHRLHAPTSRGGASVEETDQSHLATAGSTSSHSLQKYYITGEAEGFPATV

CC(C)(C)c1cc(C(C)(C)C)c(O)c(C(C)(C)C)c1
outcome [1]: inactive
outcome [2]: inactive
outcome [3]: inactive
outcome [4]: inactive
outcome [5]: inactive
AC50 [6]: 0.167 µM (active)

Oc1cc2ccccc2c2ccccc12
outcome [1]: inactive
outcome [2]: inactive
outcome [3]: inactive
outcome [4]: inactive
outcome [5]: inactive
outcome [6]: inactive

Cc1cc(CCN2CCN(c3nsc4ccccc34)CC2)cc2c1NC(=O)CC2(C)C
AC50 [1]: 7.3 µM (active)
AC50 [2]: 32.4 µM (active)
outcome [3]: inactive
outcome [4]: inactive
AC50 [5]: 20 µM (active)
AC50 [6]: 33.4 µM (active)

COc1cc(CCC(=O)CC(=O)CCc2ccc(O)c(OC)c2)ccc1O
outcome [7]: inactive
AC50 [8]: 150 µM (active)
AC50 [9]: 164 µM (active)

CC#C[C@]1(O)CC[C@H]2[C@@H]3CCC4=CC(=O)CCC4=C3[C@@H](c3ccc(N(C)C)cc3)C[C@@]21C
AC50 [1]: 9.84 µM (active)
outcome [1]: inactive
AC50 [2]: 7.54 µM (active)
outcome [2]: inactive
AC50 [3]: 16.2 µM (active)
outcome [3]: inactive
outcome [4]: inactive
AC50 [5]: 20 µM (active) and 5.43 µM (active)
AC50 [6]: 16.2 µM (active) and 7.18 µM (active)

O=C(/C=C/c1ccc(O)cc1)CC(=O)/C=C/c1ccc(O)cc1
AC50 [10]: 31.4 µM (active)
AC50 [7]: 43.2 µM (active)
outcome [8]: inactive

c1ccc2c(c1)ccc1ccccc12
outcome [10]: inactive
AC50 [7]: 133 µM (active)
outcome [9]: inactive

CN1CCC[C@H]1c1cccnc1
outcome [1]: inactive
outcome [2]: inactive
outcome [3]: inactive
AC50 [4]: 0.7 µM (active)
outcome [5]: inactive
outcome [6]: inactive

O=C(O)c1ccccc1C(c1ccc(O)cc1)c1ccc(O)cc1
outcome [1]: inactive
outcome [2]: inactive
outcome [3]: inactive
AC50 [4]: 20 µM (active)
outcome [5]: inactive
AC50 [6]: 7.86 µM (active)

CCCCC[C@H](O)CC(=O)CCc1ccc(O)c(OC)c1
AC50 [10]: 26 µM (active)
AC50 [7]: 24.9 µM (active)
outcome [8]: inactive
outcome [9]: inactive

CCCCCCCCCCCCc1ccccc1S(=O)(=O)O
outcome [1]: inactive
outcome [2]: inactive
outcome [3]: inactive
outcome [4]: inactive
outcome [5]: inactive
AC50 [6]: 33.1 µM (active)

CCCCCCCCCCCCN1CCCC1=O
outcome [1]: inactive
outcome [2]: inactive
outcome [3]: inactive
outcome [4]: inactive
outcome [5]: inactive
outcome [6]: inactive

O=c1c(-c2ccc(O)cc2)coc2cc(O)ccc12
outcome [1]: inactive
outcome [2]: inactive
outcome [3]: inactive
outcome [4]: inactive
AC50 [5]: 24.4 µM (active)
AC50 [6]: 12.2 µM (active)
outcome [8]: inactive

CN(C)C=O
outcome [1]: inactive
outcome [2]: inactive
outcome [3]: inactive
outcome [4]: inactive
outcome [5]: inactive
outcome [6]: inactive

CCCCC(CC)COC(=O)CCCCC(=O)OCC(CC)CCCC (stereo not given)
outcome [10]: inactive
outcome [7]: inactive
outcome [8]: inactive
outcome [9]: inactive

c1ccc2cc3c(ccc4ccccc43)cc2c1
AC50 [10]: 11.8 µM (active)
AC50 [7]: 5.25 µM (active)
outcome [8]: inactive
outcome [9]: inactive

CC(C)(C)c1ccc(O)c(C(C)(C)C)c1
AC50 [10]: 26.4 µM (active)
AC50 [8]: 155 µM (active)
AC50 [9]: 163 µM (active)

CCC(=C(c1ccc(O)cc1)c1ccc(OCCN(C)C)cc1)c1ccccc1
AC50 [1]: 23.8 µM (active)
outcome [2]: inactive
outcome [3]: inactive
outcome [4]: inactive
outcome [5]: inactive
AC50 [6]: 20.9 µM (active)

CC(C)CCCCCCOC(=O)CCCCC(=O)OCCCCCCC(C)C
outcome [1]: inactive
outcome [2]: inactive
outcome [3]: inactive
outcome [4]: inactive
outcome [5]: inactive
outcome [6]: inactive

CCCOc1sc(C(=O)N2CCC(c3cc(CN)ccc3F)CC2)c(C)c1Br
outcome [1]: inactive
outcome [2]: inactive
outcome [3]: inactive
outcome [4]: inactive
outcome [5]: inactive
outcome [6]: inactive

CCCCCCCCCCCCCCCS(=O)(=O)Oc1ccccc1
outcome [1]: inactive
outcome [2]: inactive
outcome [3]: inactive
outcome [4]: inactive
outcome [5]: inactive
outcome [6]: inactive

OC1CCC(C2CCCCC2)CC1 (stereo not given)
outcome [1]: inactive
outcome [2]: inactive
outcome [3]: inactive
outcome [4]: inactive
AC50 [5]: 30 µM (active)
outcome [6]: inactive

CN1CCN(c2ccccc2/C=C2\SCCN(c3ccc(Cl)c(Cl)c3)C2=O)CC1
outcome [1]: inactive
outcome [2]: inactive
outcome [3]: inactive
outcome [4]: inactive
AC50 [5]: 3.97 µM (active)
AC50 [6]: 34 µM (active)

CC(=O)NC1(c2cccc(F)c2)CCN(CC[C@@]2(c3ccc(Cl)c(Cl)c3)CN(c3ccccc3)C(=O)CO2)CC1
outcome [1]: inactive
outcome [2]: inactive
AC50 [3]: 8.3 µM (active)
AC50 [4]: 1.03 µM (active)
AC50 [5]: 20 µM (active)
AC50 [6]: 9.53 µM (active)

c1ccc2c(c1)Cc1ccccc1-2
outcome [10]: inactive

CC[C@H](c1ccc(O)cc1)[C@@H](CC)c1ccc(O)cc1
outcome [1]: inactive
outcome [2]: inactive
outcome [3]: inactive
outcome [4]: inactive
outcome [5]: inactive
outcome [6]: inactive

NC(=O)N(O)[C@@H]1C=C[C@H](Oc2cccc(Oc3ccc(F)cc3)c2)C1
AC50 [1]: 10 µM (active)
outcome [2]: inactive
outcome [3]: inactive
outcome [4]: inactive
AC50 [5]: 10 µM (active)
AC50 [6]: 10 µM (active)

CCc1ccc(CCOc2ccc(CC3SC(=O)NC3=O)cc2)nc1 (stereo not given)
outcome [1]: inactive
outcome [2]: inactive
outcome [3]: inactive
outcome [4]: inactive
outcome [5]: inactive
outcome [6]: inactive

OCCC(F)(F)C(F)(F)C(F)(F)C(F)(F)C(F)(F)C(F)(F)C(F)(F)C(F)(F)F
outcome [1]: inactive
outcome [2]: inactive
outcome [3]: inactive
outcome [4]: inactive
outcome [5]: inactive
outcome [6]: inactive

Reference: PubChem BioAssay (EPA / NIEHS)
